Screens from PubChem.
Sampled rows, rich in hits. Any-hit rate of the full collection: about 1.7%.
BJeLR viability: kills HRASV12-expressing BJeLR cells; BJeLR (HRASV12) viability, CellTiter-Glo ATP luminescence, 48 h; actives 0.17% (n = 300,000); inhibition, % (test concentration not listed); in the data active = inhibition above about 50%; inconclusive = no clear call, values can overlap the other calls
PrPC surface inh: cell surface PrPC inhibition, primary TR-FRET screen. AID 720596. inhibition, % at 13.8 µM. TR-FRET read-out. P04156. actives 0.43% (n = 370,000); in the data active = inhibition above about 24%; also: 0% = median of the test wells and 100% = reference compound wells
PriA SSB inh: inhibitors of Klebsiella pneumoniae PriA binding to SSB C-terminal tail; AlphaScreen SSBct-PriA binding, biotinylated peptide; inhibition, % at 33 µM; AID 1272365; actives 0.6% (n = 430,000); in the data active = inhibition mostly above about 37%, no sharp cut-off; inactive = mostly below about 20%;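 also: plate controls were negative control peptide for no effect and reference peptide for full effect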
Yp Topo-I inh: inhibitors of Yersinia pestis topoisomerase I | Y. pestis Topo-I cleavage product accumulation, plate reader | activity, % at 10 µM | actives 0.064% (n = 360,000) | AID 504884; in the data active = activity above about 50%, passing the limit was not always enough; inconclusive = no clear call, values can overlap the other calls
PfHsp40 rescue: restores yeast growth despite PfHsp40 toxicity; S. cerevisiae expressing PfHsp40, growth rescue, ATP luminescence; growth rescue, % at 12.5 µM; actives 0.68% (n = 340,000); AID 504582; in the data active = growth rescue above about 28%, passing the limit was not always enough; inconclusive = no clear call, values can overlap the other calls;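 also: yeast W303a lacking pdr1 and pdr3 grown in galactose medium; growth measured after three days at 30 °C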
PrP 5UTR inh: inhibition of PrP 5' UTR reporter expression. cell-based PrP 5' UTR mRNA reporter, plate reader. inhibition, % (concentration not given with the values). actives 0.35% (n = 340,000). AID 488862; in the data active = inhibition above about 52%; also: 0 = median of the neutral control wells
Active calls of the source: *; ! = not confirmed by another sample.

Results for Cc1ccc(Cl)cc1N1CCN(C(=O)C2CCN(c3cc(Oc4ccccc4)ncn3)CC2)CC1 ?
PriA SSB inh: -10.0

Results for CCOc1ccccc1C1C(C#N)=C(N)SC(N)=C1C#N ?
BJeLR viability: -4.9; PrPC surface inh: 46.9*; PriA SSB inh: -7.6; Yp Topo-I inh: 2.3; PfHsp40 rescue: -0.8; PrP 5UTR inh: -30.2

What do the screens show for `Cc1ccc(-n2[nH]c(C)c(C=Nc3ccc4[nH]c(=O)[nH]c4c3)c2=O)cc1`?
BJeLR viability: 25.7; PrPC surface inh: -6.5; PriA SSB inh: -0.8; Yp Topo-I inh: -6.8; PfHsp40 rescue: -0.3; PrP 5UTR inh: -8.1

What do the screens show for `COc1cc(OC)c(OC)cc1C=NN(C)c1ccccc1`?
PriA SSB inh: 72.6*

Results for CCOc1ccc2[nH]c3c(N4CCN(c5ccccn5)CC4)ncnc3c2c1 ?
BJeLR viability: 8.1; PrPC surface inh: 9.2; PriA SSB inh: 39.4*; Yp Topo-I inh: 5.7; PfHsp40 rescue: 2.0; PrP 5UTR inh: 1.3

How did COc1cc(OC)c(-c2c3cc(O)c(=O)cc-3oc3cc(O)c(O)cc23)cc1OC do in these assays?
PrPC surface inh: -19.4; PriA SSB inh: 17.3; Yp Topo-I inh: -6.4; PfHsp40 rescue: 228.5*; PrP 5UTR inh: -32.7

Results for COc1ccc(N(C)S(=O)(=O)c2cccc(C(=O)N3CCN(Cc4ccc5c(c4)OCO5)CC3)c2)cc1 ?
PrPC surface inh: 16.0; PriA SSB inh: 3.6; Yp Topo-I inh: 11.8; PfHsp40 rescue: -0.2; PrP 5UTR inh: -3.5

What do the screens show for `COc1ccc(O)c(C(=O)CC(=O)c2ccc(F)cc2)c1`?
BJeLR viability: 18.2; PrPC surface inh: -3.6; PriA SSB inh: 0.0; Yp Topo-I inh: -11.8; PfHsp40 rescue: 230.5*; PrP 5UTR inh: 11.3

Results for CCOc1cc(/C=N/NC(=O)c2c(-c3ccccc3)noc2C)ccc1O ?
BJeLR viability: 1.6; PrPC surface inh: 4.0; Yp Topo-I inh: -3.1; PfHsp40 rescue: -0.2; PrP 5UTR inh: -19.2

What do the screens show for `Cc1cccc(CC(=O)NCC(O)Cc2ccccc2)c1` (stereo not drawn)?
PriA SSB inh: 21.0*

How did CCOC(=O)c1ccc(NC(=O)Cn2ncc(Cl)c(Cl)c2=O)cc1 do in these assays?
BJeLR viability: 11.8; PrPC surface inh: -5.3; PriA SSB inh: -5.9; Yp Topo-I inh: 8.7; PfHsp40 rescue: 34.3*; PrP 5UTR inh: -31.0

What do the screens show for `COc1ccc(OC)c(-c2csc(NC(=O)C3CCN(S(C)(=O)=O)CC3)n2)c1`?
PriA SSB inh: -5.0

Results for C[C@@H]1C=CC(=O)O[C@@H]1c1ccc(Cl)cc1 ?
BJeLR viability: 76.6*; PrPC surface inh: 2.4; PriA SSB inh: -2.1

How did Cc1ccc(NC(=O)C2COc3ccccc3O2)cc1 (stereo not drawn) do in these assays?
BJeLR viability: -9.0; PrPC surface inh: 2.7; PriA SSB inh: -30.9; Yp Topo-I inh: 2.3; PfHsp40 rescue: 2.3; PrP 5UTR inh: -81.5

How did CC(C)NC(=O)CC(c1ccccc1)c1cc(Br)ccc1O (stereo not drawn) do in these assays?
BJeLR viability: -9.2; PriA SSB inh: -12.7; Yp Topo-I inh: 0.0; PfHsp40 rescue: 1.4; PrP 5UTR inh: -21.9

Results for C/C(=N/Nc1nnc(C(C)(C)C)c(=O)[nH]1)c1ccc(Br)cc1 ?
PriA SSB inh: -4.0

How did O=C(NCCC(c1ccccc1)c1ccccc1)C(=O)Nc1ccncc1 do in these assays?
PriA SSB inh: 47.0*

What do the screens show for `NC(=O)C1CCN(C(=O)Cc2cc(-c3ccccc3)on2)CC1`?
PriA SSB inh: 0.0

How did COc1cccc(CSc2nc(CC(=O)Nc3ccc(F)c(F)c3)cc(=O)[nH]2)c1 do in these assays?
PriA SSB inh: -12.0

How did COc1cccc(C(=O)Oc2coc(CSc3nncn3C)cc2=O)c1 do in these assays?
PriA SSB inh: 8.0

What do the screens show for `COc1ccc(-c2sc3cc4c(cc3c2-c2ccc(OCCN3CCOCC3)cc2)OCO4)cc1`?
PrPC surface inh: -1.4; PriA SSB inh: -8.9; Yp Topo-I inh: 1.3; PfHsp40 rescue: -0.3; PrP 5UTR inh: -2.1

What do the screens show for `CCOC(=O)c1sc(NC(=S)NC(=O)c2ccccc2)c(C(=O)OCC)c1C`?
BJeLR viability: 2.2; PrPC surface inh: 0.0; PriA SSB inh: 81.6*!; Yp Topo-I inh: -3.3; PfHsp40 rescue: -0.9; PrP 5UTR inh: -4.9

What do the screens show for `Cc1cccc(C=Nc2sc3c(c2C(=O)OC(C)(C)C)CCN(C)C3)c1O`?
PriA SSB inh: 44.7*

Results for Cc1ccc(C2NC(=O)NC(O)(C(F)(F)F)C2C(=O)c2ccccc2)o1 (stereo not drawn) ?
BJeLR viability: 8.2; PrPC surface inh: -3.0; PriA SSB inh: -15.9; Yp Topo-I inh: -0.9; PfHsp40 rescue: 0.9; PrP 5UTR inh: 0.3
